Source: PubChem BioAssay AID1159580 (chemical genetic matrix, 2015)
Values joined by “and” are separate entries in the source; they are usually repeats but may differ in a detail not shown here. Identical values can stand only once. Among all 5,500 compounds or so, about 2,000 (36%) were called active. Not shown: some 18% with an inconclusive outcome. Cut-off read from the data, not from the text of the source: active = normalized growth mostly below about 0.91 (no sharp cut-off); inconclusive = no clear call, values can overlap the other calls; inactive = mostly above about 0.92. The list shows a part of the results.

Test: chemical genetic growth profiling, strain panel (AID 1159580);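 note: tested at 20 µM; growth read once vehicle control cultures reached saturation at 30 °C; 1 = growth at the plate median or of vehicle wells; lower values mean less growth of the strain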
Conditions: growth OD
[1] = S. cerevisiae deletion strains, locus YDL101C, strain DUN1, hits give low values
[2] = S. cerevisiae deletion strains, locus YHR030C, strain SLT2, hits give low values
[3] = S. cerevisiae deletion strains, locus YHR079C, strain IRE1, hits give low values
[4] = S. cerevisiae deletion strains, locus YJL095W, strain BCK1, hits give low values
[5] = S. cerevisiae deletion strains, locus YJR066W, strain TOR1, hits give low values
[6] = S. cerevisiae deletion strains, locus YLR113W, strain HOG1, hits give low values
[7] = S. cerevisiae deletion strains, locus YNL183C, strain NPR1, hits give low values
[8] = S. cerevisiae deletion strains, locus YOR061W, strain CKA2, hits give low values
[9] = S. cerevisiae deletion strains, locus YOR231W, strain MKK1, hits give low values
[10] = S. cerevisiae deletion strains, locus YPL256C, strain CLN2, hits give low values

Measured: normalized growth

CS(=O)(=O)/C(C#N)=C/c1ccccc1OCc1c(Cl)cccc1Cl
inactive: S. cerevisiae deletion strains, locus YAR019C, strain CDC15, hits give low values 0.978 | S. cerevisiae deletion strains, locus YBL105C, strain PKC1, hits give low values 0.958 | S. cerevisiae deletion strains, locus YBR135W, strain CKS1, hits give low values 0.964 | S. cerevisiae deletion strains, locus YBR136W, strain MEC1, hits give low values 0.958 | S. cerevisiae deletion strains, locus YBR160W, strain CDC28, hits give low values 0.954 | S. cerevisiae deletion strains, locus YDL017W, strain CDC7, hits give low values 0.961 | S. cerevisiae deletion strains, locus YDL028C, strain MPS1, hits give low values 0.956 | [1] 0.958 | S. cerevisiae deletion strains, locus YDL108W, strain KIN28, hits give low values 0.942 | S. cerevisiae deletion strains, locus YDL132W, strain cdc53, hits give low values 0.96 | S. cerevisiae deletion strains, locus YDL214C, strain PRR2, hits give low values 0.926 | S. cerevisiae deletion strains, locus YDR052C, strain DBF4, hits give low values 0.957 | S. cerevisiae deletion strains, locus YDR054C, strain cdc34, hits give low values 0.975 | S. cerevisiae deletion strains, locus YDR226W, strain ADK1, hits give low values 0.969 | S. cerevisiae deletion strains, locus YDR477W, strain SNF1, hits give low values 0.943 | S. cerevisiae deletion strains, locus YER123W, strain YCK3, hits give low values 0.913 | S. cerevisiae deletion strains, locus YER133W, strain GLC7, hits give low values 0.953 | S. cerevisiae deletion strains, locus YFL009W, strain cdc4, hits give low values 0.977 | S. cerevisiae deletion strains, locus YFL029C, strain CAK1, hits give low values 0.979 | S. cerevisiae deletion strains, locus YFR003C, strain YPI1, hits give low values 0.965 | S. cerevisiae deletion strains, locus YFR019W, strain FAB1, hits give low values 0.961 | S. cerevisiae deletion strains, locus YFR028C, strain CDC14, hits give low values 0.974 | S. cerevisiae deletion strains, locus YGR040W, strain KSS1, hits give low values 0.91 | S. cerevisiae deletion strains, locus YGR052W, strain FMP48, hits give low values 0.97 | S. cerevisiae deletion strains, locus YGR092W, strain DBF2, hits give low values 0.934 | [2] 1.02 | [3] 1.03 | S. cerevisiae deletion strains, locus YHR082C, strain KSP1, hits give low values 1.01 | S. cerevisiae deletion strains, locus YHR205W, strain SCH9, hits give low values 0.916 | S. cerevisiae deletion strains, locus YIL147C, strain SLN1, hits give low values 0.956 | [4] 0.976 | S. cerevisiae deletion strains, locus YJL128C, strain PBS2, hits give low values 0.918 | S. cerevisiae deletion strains, locus YJL157C, strain FAR1, hits give low values 0.95 | S. cerevisiae deletion strains, locus YJR016C, strain ILV3, hits give low values 0.973 | S. cerevisiae deletion strains, locus YJR066W, strain TOR1 (second series), hits give low values 0.947 | [5] 1.04 | S. cerevisiae deletion strains, locus YKL048C, strain ELM1, hits give low values 0.901 | S. cerevisiae deletion strains, locus YKL067W, strain YNK1, hits give low values 0.942 | S. cerevisiae deletion strains, locus YKL101W, strain HSL1, hits give low values 0.892 | S. cerevisiae deletion strains, locus YKL193C, strain SDS22, hits give low values 0.968 | S. cerevisiae deletion strains, locus YKL203C, strain TOR2, hits give low values 0.996 | [6] 0.866 | S. cerevisiae deletion strains, locus YLR133W, strain CKI1, hits give low values 0.92 | S. cerevisiae deletion strains, locus YLR403W, strain SFP1, hits give low values 0.885 | S. cerevisiae deletion strains, locus YML070W, strain DAK1, hits give low values 0.923 | S. cerevisiae deletion strains, locus YMR001C, strain CDC5, hits give low values 0.966 | S. cerevisiae deletion strains, locus YMR205C, strain PFK2 (second series), hits give low values 0.953 | S. cerevisiae deletion strains, locus YMR277W, strain FCP1, hits give low values 0.978 | S. cerevisiae deletion strains, locus YNL006W, strain LST8, hits give low values 0.973 | S. cerevisiae deletion strains, locus YNL020C, strain ARK1, hits give low values 0.926 | S. cerevisiae deletion strains, locus YNL161W, strain CBK1, hits give low values 0.964 | [7] 1.02 | S. cerevisiae deletion strains, locus YNL207W, strain RIO2, hits give low values 0.946 | S. cerevisiae deletion strains, locus YNL222W, strain SSU72, hits give low values 0.966 | S. cerevisiae deletion strains, locus YNL307C, strain MCK1 (second series), hits give low values 0.945 | S. cerevisiae deletion strains, locus YOL078W, strain AVO1, hits give low values 0.962 | S. cerevisiae deletion strains, locus YOL136C, strain PFK27, hits give low values 0.879 | [8] 0.922 | S. cerevisiae deletion strains, locus YOR119C, strain RIO1, hits give low values 0.986 | [9] 0.948 | S. cerevisiae deletion strains, locus YOR329C, strain SCD5, hits give low values 0.968 | S. cerevisiae deletion strains, locus YPL031C, strain PHO85, hits give low values 0.934 | S. cerevisiae deletion strains, locus YPL153C, strain RAD53, hits give low values 0.95 | S. cerevisiae deletion strains, locus YPL204W, strain HRR25, hits give low values 0.897 | S. cerevisiae deletion strains, locus YPL209C, strain IPL1, hits give low values 0.967 | [10] 0.979 | S. cerevisiae deletion strains, locus YPR025C, strain CCL1, hits give low values 0.969 | S. cerevisiae deletion strains, locus YPR106W, strain ISR1, hits give low values 0.948 | S. cerevisiae deletion strains, locus YPR111W, strain DBF20, hits give low values 0.924 | S. cerevisiae deletion strains, strain NNK1, hits give low values 0.966 | S. cerevisiae deletion strains, strain TSCII, hits give low values 0.962

COc1cc2c(cc1-c1cc3cc4ccoc4cc3oc1=O)OCO2
active: S. cerevisiae deletion strains, locus YBR021W, strain FUR4, hits give low values 1.31 [resistant] | S. cerevisiae deletion strains, locus YER155C, strain BEM2, hits give low values 1.11 [resistant] | S. cerevisiae deletion strains, locus YHR094C, strain hxt1, hits give low values 1.16 [resistant] | S. cerevisiae deletion strains, locus YKL009W, strain mrt4, hits give low values 1.19 [resistant] | S. cerevisiae deletion strains, locus YLR371W, strain rom2, hits give low values 1.18 [resistant] | S. cerevisiae deletion strains, locus YMR307W, strain GAS1, hits give low values 1.57 [resistant] | S. cerevisiae deletion strains, locus YNL322C, strain KRE1, hits give low values 1.16 [resistant] | S. cerevisiae deletion strains, locus YOR316C, strain cot1, hits give low values 1.17 [resistant]
inactive: S. cerevisiae deletion strains, locus YBR229C, strain ROT2, hits give low values 0.995 | S. cerevisiae deletion strains, locus YCL029C, strain bik1, hits give low values 0.965 | S. cerevisiae deletion strains, locus YDL035C, strain GPR1, hits give low values 1.01 | S. cerevisiae deletion strains, locus YDL074C, strain BRE1, hits give low values 1 | [1] 0.98 | S. cerevisiae deletion strains, locus YDL185W, strain tfp1, hits give low values 0.97 | S. cerevisiae deletion strains, locus YDL192W, strain arf1, hits give low values 1.01 | S. cerevisiae deletion strains, locus YDR101C, strain arx1, hits give low values 0.981 | S. cerevisiae deletion strains, locus YDR150W, strain NUM1, hits give low values 0.991 | S. cerevisiae deletion strains, locus YDR162C, strain NBP2, hits give low values 0.977 | S. cerevisiae deletion strains, locus YDR318W, strain mcm21, hits give low values 0.973 | S. cerevisiae deletion strains, locus YDR388W, hits give low values 0.965 | S. cerevisiae deletion strains, locus YDR502C, strain sam2, hits give low values 0.95 | S. cerevisiae deletion strains, locus YEL061C, strain CIN8, hits give low values 1.01 | S. cerevisiae deletion strains, locus YER110C, hits give low values 0.97 | S. cerevisiae deletion strains, locus YER167W, strain BCK2, hits give low values 1.02 | S. cerevisiae deletion strains, locus YGL078C, strain dbp3, hits give low values 0.997 | S. cerevisiae deletion strains, locus YGL086W, strain mad1, hits give low values 1.01 | S. cerevisiae deletion strains, locus YGL248W, strain PDE1, hits give low values 0.977 | S. cerevisiae deletion strains, locus YGR078C, strain PAC10, hits give low values 0.993 | S. cerevisiae deletion strains, locus YGR135W, strain pre9, hits give low values 0.993 | S. cerevisiae deletion strains, locus YGR252W, strain gcn5, hits give low values 1.16 | [2] 0.984 and 1 | S. cerevisiae deletion strains, locus YHR079C, strain IRE1 (second series), hits give low values 0.979 | [3] 1.01 | S. cerevisiae deletion strains, locus YHR129C, strain ARP1, hits give low values 1.01 | S. cerevisiae deletion strains, locus YHR200W, strain rpn10, hits give low values 0.972 | S. cerevisiae deletion strains, locus YIL066C, strain RNR3, hits give low values 0.973 | S. cerevisiae deletion strains, locus YIL073C, strain SPO22, hits give low values 0.902 | S. cerevisiae deletion strains, locus YIL125W, strain kgd1, hits give low values 0.984 | S. cerevisiae deletion strains, locus YIR030C, strain dcg1, hits give low values 0.989 | [4] 0.979 and 1 | S. cerevisiae deletion strains, locus YJL134W, strain LCB3, hits give low values 0.973 | S. cerevisiae deletion strains, locus YJL168C, strain set2, hits give low values 1.01 | S. cerevisiae deletion strains, locus YJL187C, strain SWE1 (second series), hits give low values 0.98 | S. cerevisiae deletion strains, locus YJR043C, strain POL32, hits give low values 1.01 | [5] 0.942 | S. cerevisiae deletion strains, locus YKL068W, hits give low values 1.02 | S. cerevisiae deletion strains, locus YKL085W, strain MDH1 (second series), hits give low values 1.05 | S. cerevisiae deletion strains, locus YKL085W, strain MDH1, hits give low values 1.05 | S. cerevisiae deletion strains, locus YKR001C, strain vps1, hits give low values 1.01 | S. cerevisiae deletion strains, locus YLR039C, strain RIC1, hits give low values 0.954 | S. cerevisiae deletion strains, locus YLR058C, strain SHM2, hits give low values 0.973 | S. cerevisiae deletion strains, locus YLR102C, strain apc9, hits give low values 0.997 | [6] 0.996 | S. cerevisiae deletion strains, locus YLR262C, strain YPT6, hits give low values 1.19 | S. cerevisiae deletion strains, locus YLR268W, strain sec22, hits give low values 0.95 | S. cerevisiae deletion strains, locus YLR330W, strain CHS5, hits give low values 0.983 | S. cerevisiae deletion strains, locus YLR342W, strain FKS1 (second series), hits give low values 0.993 | S. cerevisiae deletion strains, locus YLR418C, strain cdc73, hits give low values 0.915 | S. cerevisiae deletion strains, locus YML016C, strain PPZ1, hits give low values 0.982 | S. cerevisiae deletion strains, locus YML032C, strain rad52, hits give low values 0.983 | S. cerevisiae deletion strains, locus YML124C, strain tub3, hits give low values 0.975 | S. cerevisiae deletion strains, locus YMR078C, strain ctf18, hits give low values 0.984 | S. cerevisiae deletion strains, locus YMR223W, strain ubp8, hits give low values 0.999 | S. cerevisiae deletion strains, locus YNL067W, strain RPL9B, hits give low values 0.968 | S. cerevisiae deletion strains, locus YNL128W, strain TEP1, hits give low values 1.01 | [7] 0.925 | S. cerevisiae deletion strains, locus YNL233W, strain BNI4, hits give low values 1 | S. cerevisiae deletion strains, locus YNL250W, strain rad50, hits give low values 0.975 | S. cerevisiae deletion strains, locus YNL271C, strain bni1, hits give low values 0.991 | S. cerevisiae deletion strains, locus YNL298W, strain CLA4, hits give low values 1 | S. cerevisiae deletion strains, locus YNL307C, strain MCK1, hits give low values 0.944 | S. cerevisiae deletion strains, locus YNR052C, strain pop2, hits give low values 1.03 | S. cerevisiae deletion strains, locus YOL012C, strain htz1 1.22 | S. cerevisiae deletion strains, locus YOL147C, strain pex11, hits give low values 0.992 | [8] 0.971 | S. cerevisiae deletion strains, locus YOR069W, strain VPS5, hits give low values 0.977 | S. cerevisiae deletion strains, locus YOR136W, strain idh2, hits give low values 0.987 | S. cerevisiae deletion strains, locus YOR144C, strain elg1, hits give low values 0.981 | S. cerevisiae deletion strains, locus YOR184W, strain ser1, hits give low values 0.907 | [9] 1.07 | S. cerevisiae deletion strains, locus YPL241C, strain CIN2, hits give low values 0.984 | [10] 1.01 | S. cerevisiae deletion strains, locus YPR119W, strain clb2, hits give low values 0.966 | S. cerevisiae deletion strains, locus YPR141C, strain kar3, hits give low values 1.02 | S. cerevisiae deletion strains, locus YPR163C, strain tif3, hits give low values 0.969 | S. cerevisiae deletion strains, locus YPR167C, strain met16, hits give low values 0.995 | S. cerevisiae deletion strains, strain wtn01, hits give low values 0.972 | S. cerevisiae strains, strain wild type, hits give low values 1.01
